Data: PubChem BioAssay (Tox21)
Values joined by “and” are separate entries in the source; they are usually repeats but may differ in a detail not shown here. Identical values can stand only once. Records with an inconclusive call do not appear. More than one record can exist for a structure, and the calls need not agree. Active and inactive are the calls of the source. Calls follow the shape of the full dose curve. Residues, ends and D or L forms follow the SMILES beside them.
% is scaled to controls: 0 for no effect and ±100 for the full control effect; potency is read from the fitted curve at half-maximal effect.

The molecules below were run against Acetylcholinesterase (Homo sapiens) (UniProt P22303) (assay: Acetylcholinesterase (AChE) small molecule antagonists: colormetric cell-based qHTS assay (AID 1347395; also: nearly all actives have a fitted effect of over 30% in size)). Conditions: SH-SY5Y cells AChE activity, colorimetric (Ellman); series mostly up to 115 µM; activity, negative = inhibition: at the top concentration.
Acetylcholinesterase (Homo sapiens), sequence (P22303 whole entry, looked up): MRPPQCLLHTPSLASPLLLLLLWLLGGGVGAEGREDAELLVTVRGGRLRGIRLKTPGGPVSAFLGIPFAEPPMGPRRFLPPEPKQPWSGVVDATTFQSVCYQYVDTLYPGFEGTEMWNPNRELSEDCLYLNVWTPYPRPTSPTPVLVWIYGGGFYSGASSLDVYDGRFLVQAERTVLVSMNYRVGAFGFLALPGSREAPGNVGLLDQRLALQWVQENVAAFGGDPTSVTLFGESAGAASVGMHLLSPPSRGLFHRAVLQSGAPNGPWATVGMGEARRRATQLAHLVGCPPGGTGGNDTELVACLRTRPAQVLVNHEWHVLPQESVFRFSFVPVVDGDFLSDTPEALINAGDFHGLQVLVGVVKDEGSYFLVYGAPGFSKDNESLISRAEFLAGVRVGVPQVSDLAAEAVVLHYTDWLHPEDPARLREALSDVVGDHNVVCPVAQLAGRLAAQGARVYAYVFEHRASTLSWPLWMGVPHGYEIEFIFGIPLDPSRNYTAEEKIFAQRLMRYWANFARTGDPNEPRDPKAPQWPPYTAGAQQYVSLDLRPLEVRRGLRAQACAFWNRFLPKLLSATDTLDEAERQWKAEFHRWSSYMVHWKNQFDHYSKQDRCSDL
How it was run: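 SH-SY5Y cells attached overnight, exposed to compound 30 min at 37 C, then given DTNB/acetylthiocholine; after 90 min at 37 C, colorimetric thiocholine read gives cellular AChE activity.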
`O=C[C@H](O)[C@H](O)[C@H](O)CO` was tested, and the “activity, negative = inhibition” value was 0.549% (inactive).
For `CCCCCCCCCC(=O)OC`, the Potency was “inactive”.
For `O=C(O)c1ccc(-n2nc(-c3ccccc3O)nc2-c2ccccc2O)cc1`, the “activity, negative = inhibition” value was -1.35% [at 52.9 µM] (inactive).
`Nc1cc(Cl)c(-c2cc(Cl)c(N)cc2Cl)cc1Cl` was tested, and the Potency was “inactive”.
For `CCC(=O)Nc1cccc(N)c1`, the “activity, negative = inhibition” value was -3.58% (inactive).
For `O=[N+]([O-])c1cc[n+]([O-])cc1`, the “activity, negative = inhibition” value was -1.68% (inactive).
In the case of `CNS(=O)(=O)Cc1ccc2[nH]cc(CCN(C)C)c2c1`, the “activity, negative = inhibition” value is reported as -7.02% [at 52.9 µM] (inactive).
With `CC(C)CC=O` the “activity, negative = inhibition” value was 2.3% (inactive).
`CCNc1nc(N)nc(Cl)n1` was tested, and the “activity, negative = inhibition” value was 0.931% (inactive).
`CC(=O)[C@H]1CC[C@H]2[C@@H]3CCC4=CC(=O)CC[C@]4(C)[C@H]3CC[C@]12C` was tested, and the Potency was 39.7 µM (active) and 35.6 µM (active).
With `COCC(C)O` (stereo not given) the Potency was “inactive”.
In the case of `CO[C@H]1C=CO[C@@]2(C)Oc3c(C)c(O)c4c(O)c(c(/C=N/N5CCN(C)CC5)c(O)c4c3C2=O)NC(=O)/C(C)=C\C=C[C@H](C)[C@H](O)[C@@H](C)[C@@H](O)[C@@H](C)[C@H](OC(C)=O)[C@@H]1C`, the Potency is reported as “inactive”.
`CCN[C@H]1CN(CCCOC)S(=O)(=O)c2sc(S(N)(=O)=O)cc21` was tested, and the “activity, negative = inhibition” value was 2.18% [at 52.9 µM] (inactive).
`COc1cc(C=O)ccc1O` was tested, and the Potency was “inactive”.
`c1ccc(Nc2cccc3ccccc23)cc1` was tested, and the Potency was “inactive”.
For `CCCCCCCCS(=O)C(C)Cc1ccc2c(c1)OCO2` (stereo not given), the “activity, negative = inhibition” value was 0.102% (inactive).
In the case of `CC1CCC(C(C)CS)CC1S` (stereo not given), the “activity, negative = inhibition” value is reported as 2.86% (inactive).
In the case of `CCC(=O)CC(C)CC` (stereo not given), the activity, negative = inhibition is reported as -0.199% [at 0.435 µM] (inactive).
`COC(=O)OC` was tested, and the Potency was “inactive”.
In the case of `CC(C)(C)NC(N)=O`, the “activity, negative = inhibition” value is reported as 6.15% (inactive).
For `CC(C)(C)C1CCC(O)CC1` (stereo not given), the Potency was “inactive”.
With `CC(=O)OC/C=C(C)/C=C/C=C(C)/C=C/C1=C(C)CCCC1(C)C` the Potency was “inactive”.
With `Cc1ccc(Cl)c(N)c1Cl` the “activity, negative = inhibition” value was 4.2% (inactive).
For `Cc1cc(Cc2ccc(N)c(C)c2)ccc1N`, the Potency was “inactive”.
In the case of `CO[C@@]1(NC(=O)C(C(=O)O)c2ccc(O)cc2)C(=O)N2C(C(=O)O)=C(CSc3nnnn3C)CO[C@@H]21` (stereo not given in full), the “activity, negative = inhibition” value is reported as 1.3% [at 52.9 µM] (inactive).
With `Oc1ccc(Oc2ccccc2)cc1` the “activity, negative = inhibition” value was -0.045% (inactive).
For `CCCCCCCCCCCCc1ccc(O)cc1`, the “activity, negative = inhibition” value was -0.547% (inactive).
With `CC(=O)Nc1ccc(OCC(O)CNC(C)C)cc1` (stereo not given) the “activity, negative = inhibition” value was -2.64% [at 52.9 µM] (inactive).
For `Cc1nc2c([nH]1)c(=O)n(C)c(=O)n2Cc1ccco1`, the “activity, negative = inhibition” value was -1.58% [at 52.9 µM] (inactive).
In the case of `Cc1cc(CC(=O)O)n(C)c1C(=O)c1ccc(Cl)cc1`, the Potency is reported as “inactive”.
`Nc1ccc(-c2ccc(F)cc2)cc1` was tested, and the “activity, negative = inhibition” value was -0.0994% (inactive).
`NC(=O)NC1NC(=O)NC1=O` (stereo not given) was tested, and the Potency was “inactive”.
With `O=C(O)c1ccc(OCCCOc2ccc(C(=O)O)cc2)cc1` the “activity, negative = inhibition” value was -1.68% [at 52.9 µM] (inactive).
For `CSc1cnccn1`, the “activity, negative = inhibition” value was 1.96% (inactive).
`CN(C)CCCCl` was tested, and the “activity, negative = inhibition” value was -0.102% (inactive).
`O=C1c2ccccc2C(=O)c2c(O)ccc(O)c21` was tested, and the “activity, negative = inhibition” value was -0.836% (inactive).
With `N[C@@H](Cc1cc(I)c(Oc2cc(I)c(O)c(I)c2)c(I)c1)C(=O)O` the Potency was “inactive”.
`Clc1cc(Cl)nc(Cl)n1` was tested, and the “activity, negative = inhibition” value was -0.606% (inactive).
For `CCCCCCCCCCCCc1ccccc1O`, the Potency was “inactive”.
In the case of `COC(=O)[C@H](Cc1ccccc1)NC(=O)[C@@H](N)CC(=O)O` (H-Asp-Phe-OMe), the Potency is reported as “inactive”.

What follows are molecules tested against Acetylcholinesterase (Homo sapiens) (UniProt P22303) (assay: Acetylcholinesterase (AChE) small molecule antagonists: fluorescence cell-based qHTS assay (AID 1347398; also: nearly all actives have a fitted effect of over 50% in size)). Conditions: SH-SY5Y cells; Potency: AChE activity; outcome: AChE activity; series mostly up to 115 µM; activity change, negative = inhibition: at the top concentration.
How it was run: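 Fluorimetric cell-based assay: intact SH-SY5Y cells, 30 min compound preincubation at 37 C, acetylthiocholine substrate with thiol probe Thiolite Green, 40 min RT development, fluorescence 490/520 nm.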
In the case of `O=C[C@H](O)[C@H](O)[C@H](O)CO`, the “activity change, negative = inhibition” value is reported as 1.42% (inactive).
`CCCCCCCCCC(=O)OC` was tested, and the Potency was 34.9 µM (active) and inactive.
For `O=C(O)c1ccc(-n2nc(-c3ccccc3O)nc2-c2ccccc2O)cc1`, the “activity change, negative = inhibition” value was 10.1% [at 53.7 µM] (inactive).
For `Nc1cc(Cl)c(-c2cc(Cl)c(N)cc2Cl)cc1Cl`, the Potency was “inactive”.
For `CCC(=O)Nc1cccc(N)c1`, the “activity change, negative = inhibition” value was 0.4% (inactive).
For `O=[N+]([O-])c1cc[n+]([O-])cc1`, the “activity change, negative = inhibition” value was 2.85% (inactive).
`CNS(=O)(=O)Cc1ccc2[nH]cc(CCN(C)C)c2c1` was tested, and the “activity change, negative = inhibition” value was -5.52% [at 53.7 µM] (inactive).
With `CC(C)CC=O` the “activity change, negative = inhibition” value was -0.048% (inactive).
`CCNc1nc(N)nc(Cl)n1` was tested, and the “activity change, negative = inhibition” value was 2.37% (inactive).
For `CC(=O)[C@H]1CC[C@H]2[C@@H]3CCC4=CC(=O)CC[C@]4(C)[C@H]3CC[C@]12C`, the Potency was 28.1 µM (active) and 31.7 µM (active).
For `COCC(C)O` (stereo not given), the Potency was “inactive”.
`CO[C@H]1C=CO[C@@]2(C)Oc3c(C)c(O)c4c(O)c(c(/C=N/N5CCN(C)CC5)c(O)c4c3C2=O)NC(=O)/C(C)=C\C=C[C@H](C)[C@H](O)[C@@H](C)[C@@H](O)[C@@H](C)[C@H](OC(C)=O)[C@@H]1C` was tested, and the Potency was “inactive”.
`CCN[C@H]1CN(CCCOC)S(=O)(=O)c2sc(S(N)(=O)=O)cc21` was tested, and the “activity change, negative = inhibition” value was 4.89% [at 53.7 µM] (inactive).
For `COc1cc(C=O)ccc1O`, the Potency was “inactive”.
For `c1ccc(Nc2cccc3ccccc23)cc1`, the Potency was “inactive”.
With `CCCCCCCCS(=O)C(C)Cc1ccc2c(c1)OCO2` (stereo not given) the “activity change, negative = inhibition” value was -24.7% (inactive).
With `CC1CCC(C(C)CS)CC1S` (stereo not given) the “activity change, negative = inhibition” value was -6.9% (inactive).
In the case of `CCC(=O)CC(C)CC` (stereo not given), the activity change, negative = inhibition is reported as 1.06% [at 0.439 µM] (inactive).
`COC(=O)OC` was tested, and the Potency was “inactive”.
For `CC(C)(C)NC(N)=O`, the “activity change, negative = inhibition” value was 2.75% (inactive).
With `CC(C)(C)C1CCC(O)CC1` (stereo not given) the Potency was “inactive”.
With `CC(=O)OC/C=C(C)/C=C/C=C(C)/C=C/C1=C(C)CCCC1(C)C` the Potency was “inactive”.
With `Cc1ccc(Cl)c(N)c1Cl` the “activity change, negative = inhibition” value was 1.32% (inactive).
With `Cc1cc(Cc2ccc(N)c(C)c2)ccc1N` the Potency was “inactive”.
In the case of `CO[C@@]1(NC(=O)C(C(=O)O)c2ccc(O)cc2)C(=O)N2C(C(=O)O)=C(CSc3nnnn3C)CO[C@@H]21` (stereo not given in full), the “activity change, negative = inhibition” value is reported as 25.8% [at 53.7 µM] (inactive).
With `Oc1ccc(Oc2ccccc2)cc1` the “activity change, negative = inhibition” value was -8.55% (inactive).
For `CCCCCCCCCCCCc1ccc(O)cc1`, the “activity change, negative = inhibition” value was -5.45% (inactive).
In the case of `CC(=O)Nc1ccc(OCC(O)CNC(C)C)cc1` (stereo not given), the “activity change, negative = inhibition” value is reported as 6.91% [at 53.7 µM] (inactive).
`Cc1nc2c([nH]1)c(=O)n(C)c(=O)n2Cc1ccco1` was tested, and the “activity change, negative = inhibition” value was -0.805% [at 53.7 µM] (inactive).
In the case of `Cc1cc(CC(=O)O)n(C)c1C(=O)c1ccc(Cl)cc1`, the Potency is reported as “inactive”.
With `Nc1ccc(-c2ccc(F)cc2)cc1` the “activity change, negative = inhibition” value was -0.686% (inactive).
With `NC(=O)NC1NC(=O)NC1=O` (stereo not given) the Potency was “inactive”.
In the case of `O=C(O)c1ccc(OCCCOc2ccc(C(=O)O)cc2)cc1`, the “activity change, negative = inhibition” value is reported as -0.892% [at 53.7 µM] (inactive).
`CSc1cnccn1` was tested, and the “activity change, negative = inhibition” value was 3.36% (inactive).
`CN(C)CCCCl` was tested, and the “activity change, negative = inhibition” value was 0.365% (inactive).
`O=C1c2ccccc2C(=O)c2c(O)ccc(O)c21` was tested, and the “activity change, negative = inhibition” value was -6.61% (inactive).
In the case of `N[C@@H](Cc1cc(I)c(Oc2cc(I)c(O)c(I)c2)c(I)c1)C(=O)O`, the Potency is reported as “inactive”.
In the case of `Clc1cc(Cl)nc(Cl)n1`, the “activity change, negative = inhibition” value is reported as -1.07% (inactive).
For `CCCCCCCCCCCCc1ccccc1O`, the Potency was “inactive”.
For `COC(=O)[C@H](Cc1ccccc1)NC(=O)[C@@H](N)CC(=O)O` (H-Asp-Phe-OMe), the Potency was “inactive”.
